Assay results from PubChem BioAssay.
For some assays here: Results with a measured potency or affinity are listed apart. Inconclusive results are not listed. Some of the results follow. Activity calls are given as the source filed them. Unless noted, how the calls were made is not given here.

Assays:
[1] = RMG-1 ovarian cancer cell viability loss – cherry-pick, dose response (AID 687029;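 active means signal drop whose fitted half-maximal concentration is at most twice the top valid dose, in every test run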;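 further: cells exposed to compound for 96 hours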)
[2] = IOSE-T80 viability loss, PAX8-independent line – cell-based, cherry-pick, selectivity assay for PAX8 inhibitor project, dose response (AID 687032;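 active means fitted half-maximal concentration for viability loss no higher than twice the top valid dose, in every repeat run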;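 further: cells exposed to compound for 96 h before reading; 0% = neutral control wells and -100% = 2 µM mitoxantrone kill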)
[3] = general cell-killing toxicity readout – plate reader, dry powder samples, cytotoxicity control for PAX8 inhibitor project, dose response (AID 743021)
[4] = toxicity toward immortalized ovarian surface epithelium – cell-based, plate reader, dry powder samples, cytotoxicity control for PAX8 inhibitor project, dose response (AID 743045);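 further: 0% = neutral control median and -100% = positive control median; more negative values mean more cell killing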
[5] = A2780 cell killing – plate reader, dry powder samples, cytotoxicity control, dose response (AID 743046);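 further: 0% = neutral control wells and -100% = cytotoxic reference compound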
[6] = IGROV1 cell killing – plate reader, dry powder samples, PAX8 inhibitor project, dose response (AID 743043);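 further: more negative means fewer viable cells or more cytotoxicity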
[7] = OVCAR8 cell viability loss – plate reader, dry powder samples, PAX8 project, dose response (AID 743197)
[8] = OVCAR-3 cell viability loss – plate reader, dry powder samples, PAX8 inhibitor project, dose response (AID 743044); details: max activity: at 35 µM, hits give low values unless noted
[9] = small-molecule DNA binding by polarization – biochemical, fluorescence polarization, cherry-pick, counter-screen for EWS/Fli inhibitor project, dose response (AID 720586;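 active means fitted curve reaches a 35% signal fall AC35 below twice the sample's top valid tested dose, actives reach about 48 µM in these data; inactive means the rest, including activity in the rising direction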;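 further: 0% = neutral control median and -100% = 10 µM mitoxantrone control median; lower polarization ratio signals compound binding to DNA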)
[10] = CMV-driven luciferase expression suppression in HEK293 – cell-based, luminescence, dry powder, counter-screen for Pax8 inhibitor project, dose response (AID 743020;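 active means signal-lowering compounds whose fitted half-maximal concentration is at or below twice the top tested dose in every run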;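 further: HEK293 cells stably expressing the CMV luciferase reporter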)
[11] = target: Melanocortin receptor 4 (Homo sapiens) (UniProt P32245); assay: blockade of melanocortin 4 receptor signaling – cell-based, plate reader, cherry pick, counter-screen for LGR2 antagonist project, dose response (AID 743444)

Cc1noc(C)c1S(=O)(=O)Nc1ccc2c(c1)CC(=O)N([C@@H](C)CO)C[C@@H](C)[C@H](CN(C)Cc1ccc(Cl)c(Cl)c1)O2
inactive: outcome [1] | outcome [2] | outcome [3] | outcome [4] | outcome [5]

C[C@@H]1CCCCO[C@H](CN(C)Cc2ccc(C(F)(F)F)cc2)[C@H](C)CN([C@H](C)CO)C(=O)c2cc(NS(=O)(=O)c3ccc(Cl)cc3)ccc2O1
inactive: outcome [1] | outcome [2] | outcome [3] | outcome [4]

C[C@H]1CN([C@@H](C)CO)S(=O)(=O)c2ccc(C#Cc3ccc(F)cc3)cc2O[C@H]1CN(C)C(=O)NC1CCCCC1
inactive: outcome [1] | outcome [2] | outcome [3] | outcome [6] | outcome [4] | outcome [5] | outcome [7]

C[C@H]1CCCCO[C@H](CN(C)C(=O)Nc2ccc(C(F)(F)F)cc2)[C@@H](C)CN([C@@H](C)CO)C(=O)c2cc(NC(=O)Nc3ccccc3)ccc2O1
inactive: outcome [1] | outcome [2] | outcome [3] | outcome [4]

O=C(C[C@@H]1CC[C@@H]2[C@H](COC[C@@H](O)CN2C(=O)Nc2ccc(C(F)(F)F)cc2)O1)NC1Cc2ccccc2C1
inactive: outcome [1] | outcome [2] | outcome [3] | max activity [8] -24.5% | outcome [4] | outcome [5] | outcome [7]

C[C@@H]1CN([C@@H](C)CO)C(=O)Cc2cc(NC(=O)Nc3ccccc3)ccc2O[C@H]1CN(C)Cc1ccc(Oc2ccccc2)cc1
inactive: outcome [1] | outcome [2] | outcome [3] | max activity [8] -64.8% | outcome [4] | outcome [5] | outcome [7]

Cc1ccc(S(=O)(=O)Nc2ccc3c(c2)C(=O)N([C@@H](C)CO)C[C@H](C)[C@H](CN(C)Cc2ccc(C(F)(F)F)cc2)OCCCC[C@H](C)O3)cc1
inactive: outcome [1] | outcome [2] | outcome [3] | outcome [4] | outcome [5]

Cc1ccc(S(=O)(=O)Nc2ccc3c(c2)C(=O)N([C@H](C)CO)C[C@@H](C)[C@@H](CN(C)CC2CCCCC2)OCCCC[C@@H](C)O3)cc1
inactive: outcome [1] | outcome [2] | outcome [3] | outcome [4]

C[C@@H]1CN([C@H](C)CO)C(=O)c2cc(NS(=O)(=O)c3ccc(Cl)cc3)ccc2O[C@@H](C)CCCCO[C@H]1CN(C)S(=O)(=O)c1ccc(Cl)cc1
inactive: outcome [1] | outcome [2] | outcome [3] | outcome [4]

C[C@@H]1CN([C@H](C)CO)S(=O)(=O)c2ccc(C#Cc3ccncc3)cc2O[C@H]1CN(C)C(=O)C1CCCCC1
inactive: outcome [1] | outcome [2] | outcome [3] | outcome [6] | outcome [4] | outcome [5] | outcome [7]

COc1ccc(S(=O)(=O)Nc2ccc3c(c2)C(=O)N([C@@H](C)CO)C[C@H](C)[C@@H](CN(C)C(=O)Nc2ccc(C(F)(F)F)cc2)OCCCC[C@@H](C)O3)cc1
inactive: outcome [1] | outcome [2] | outcome [3] | outcome [4]

C[C@H]1CCCCO[C@H](CN(C)C(=O)c2ccccc2)[C@@H](C)CN([C@@H](C)CO)C(=O)c2cc(NC(=O)Nc3ccc(C(F)(F)F)cc3)ccc2O1
inactive: outcome [1] | outcome [2] | outcome [3] | outcome [4] | outcome [5]

C[C@@H]1CN([C@H](C)CO)C(=O)c2cc(NS(=O)(=O)c3ccc(Cl)cc3)ccc2O[C@@H](C)CCCCO[C@H]1CN(C)Cc1ccc(Cl)c(Cl)c1
inactive: outcome [1] | outcome [2] | outcome [3] | outcome [6] | outcome [4] | outcome [5] | outcome [7]

NC(=NCCCCCCN=C(N)/N=C(\N)Nc1ccc(Cl)cc1)/N=C(\N)Nc1ccc(Cl)cc1
inactive: outcome [1] | outcome [2] | outcome [3] | outcome [4]

C[C@@H]1CCCCO[C@@H](CN(C)C(=O)Nc2ccc(C(F)(F)F)cc2)[C@H](C)CN([C@H](C)CO)C(=O)c2cc(NS(=O)(=O)c3cccs3)ccc2O1
inactive: outcome [1] | outcome [2] | outcome [3] | outcome [4]

C[C@@H]1CCCCO[C@H](CN(C)Cc2ccc(Cl)c(Cl)c2)[C@H](C)CN([C@@H](C)CO)C(=O)c2cc(NS(=O)(=O)c3ccc(Cl)cc3)ccc2O1
inactive: outcome [1] | outcome [2] | outcome [3] | outcome [4] | outcome [5]

COc1cccc(-c2ccc3c(c2)[C@H]2[C@H](CCN2C(=O)c2ccccc2F)[C@H](CO)N3C)c1
inactive: outcome [1] | outcome [2] | outcome [3] | outcome [4] | outcome [5]

C[C@@H]1CN([C@H](C)CO)C(=O)c2cc(NS(=O)(=O)c3ccc(F)cc3)ccc2O[C@@H](C)CCCCO[C@H]1CN(C)Cc1ccc(C(F)(F)F)cc1
inactive: outcome [1] | outcome [2] | outcome [3] | outcome [4] | outcome [5]

C[C@@H]1CN([C@@H](C)CO)S(=O)(=O)c2ccc(C#Cc3ccccc3F)cc2O[C@H]1CN(C)C(=O)c1ccc2c(c1)OCO2
inactive: outcome [1] | outcome [2] | outcome [3] | outcome [4]

Cc1ccc(S(=O)(=O)N(C)C[C@H]2OCCCC[C@H](C)Oc3ccc(NS(=O)(=O)c4ccc(Cl)cc4)cc3C(=O)N([C@H](C)CO)C[C@@H]2C)cc1
inactive: outcome [1] | outcome [2] | outcome [3] | outcome [4] | outcome [5]

C[C@H](CO)N1C[C@H](C)[C@@H](CN(C)S(=O)(=O)c2ccccc2)OCCCC[C@H](C)Oc2ccc(NS(=O)(=O)c3ccc(Cl)cc3)cc2C1=O
inactive: outcome [1] | outcome [2] | outcome [3] | outcome [6] | outcome [4] | outcome [7]

C[C@@H]1CN([C@@H](C)CO)C(=O)c2c(c3ccccc3n2C)-c2ccccc2CO[C@@H]1CN(C)S(=O)(=O)c1ccc(C(F)(F)F)cc1
inactive: outcome [1] | outcome [2] | outcome [3] | max activity [8] -38.5% | outcome [4] | outcome [5] | outcome [7]

C[C@@H]1CCCCO[C@H](CN(C)C(=O)Nc2ccc(C(F)(F)F)cc2)[C@@H](C)CN([C@@H](C)CO)C(=O)c2cc(NS(=O)(=O)c3ccc(Cl)cc3)ccc2O1
inactive: outcome [1] | outcome [2] | outcome [3] | outcome [4]

C[C@@H]1CCCCO[C@@H](CN(C)Cc2ccc(C(F)(F)F)cc2)[C@@H](C)CN([C@@H](C)CO)C(=O)c2cc(NS(=O)(=O)c3ccc(Cl)cc3)ccc2O1
inactive: outcome [1] | outcome [2] | outcome [3] | outcome [4] | outcome [5]

C[C@H]1CCCCO[C@H](CN(C)Cc2ccc(Cl)c(Cl)c2)[C@@H](C)CN([C@@H](C)CO)C(=O)c2cc(NC(=O)Nc3ccc(C(F)(F)F)cc3)ccc2O1
inactive: outcome [1] | outcome [2] | outcome [3] | outcome [4] | outcome [5]

CC(C)CC#Cc1ccc2c(c1)O[C@@H](CN(C)Cc1ccncc1)[C@H](C)CN([C@H](C)CO)S2(=O)=O
inactive: outcome [1] | outcome [2] | outcome [3] | outcome [6] | outcome [5]

C[C@H]1CCCCO[C@@H](CN(C)S(=O)(=O)c2ccccc2)[C@@H](C)CN([C@@H](C)CO)C(=O)c2cc(NC(=O)Nc3ccc(C(F)(F)F)cc3)ccc2O1
inactive: outcome [1] | outcome [2] | outcome [3] | outcome [4] | outcome [5]

C[C@@H]1CN([C@H](C)CO)C(=O)c2cc(NS(=O)(=O)c3ccc(Cl)cc3)ccc2O[C@@H](C)CCCCO[C@@H]1CN(C)CC1CCCCC1
inactive: outcome [1] | outcome [2] | outcome [3] | outcome [4] | outcome [5]

C[C@@H]1CCCCO[C@@H](CN(C)S(=O)(=O)c2ccc(Cl)cc2)[C@H](C)CN([C@H](C)CO)C(=O)c2cc(NS(=O)(=O)c3ccc(Cl)cc3)ccc2O1
inactive: outcome [1] | outcome [2] | outcome [3] | outcome [4]

C[C@@H]1CN([C@H](C)CO)C(=O)c2cc(NC(=O)Nc3ccc(F)cc3)ccc2O[C@@H](C)CCCCO[C@H]1CN(C)S(=O)(=O)c1ccccc1
inactive: outcome [1] | outcome [2] | outcome [3] | outcome [6] | outcome [4] | outcome [5] | outcome [7]

Cc1ccc(-c2ccc([C@H]3[C@H](CO)N4CCCCN(S(=O)(=O)c5cccc(C)c5)C[C@@H]34)cc2)cc1
inactive: outcome [1] | outcome [2] | outcome [3] | outcome [4] | outcome [5]

O=C(Nc1ccccc1)N1C[C@@H]2N[C@H](C1)[C@@H]2c1ccc(/C=C/c2ccccc2)cc1
inactive: outcome [1] | outcome [2] | outcome [3] | outcome [6] | outcome [4] | outcome [7]

C[C@@H]1CN([C@@H](C)CO)C(=O)Cc2cc(N(C)C)ccc2O[C@H]1CN(C)Cc1ccc(C(=O)Nc2ccccc2N)cc1
inactive: outcome [1] | outcome [2] | outcome [3] | outcome [4] | outcome [5]

CC(C)CC#Cc1ccc2c(c1)O[C@@H](CN(C)S(=O)(=O)c1ccc(F)cc1)[C@@H](C)CN([C@@H](C)CO)S2(=O)=O
inactive: outcome [1] | outcome [2] | outcome [3] | outcome [4] | outcome [5]

Cn1nnnc1Sc1ncnc2scc(-c3ccc(F)cc3)c12
inactive: outcome [1] | outcome [2] | outcome [3] | outcome [8]

COc1ccc2c3c(n(C)c2c1)[C@H](CO)N(Cc1ccccc1)CC31CCN(S(=O)(=O)c2ccc(C)cc2)CC1
inactive: outcome [1] | outcome [2] | outcome [3] | outcome [4]

C[C@H](CO)N1C[C@H](C)[C@@H](CN(C)Cc2ccc(C(F)(F)F)cc2)OCCCC[C@H](C)Oc2ccc(NS(=O)(=O)c3ccc(Cl)cc3)cc2C1=O
inactive: outcome [1] | outcome [2] | outcome [3] | outcome [4]

C[C@@H]1CN([C@H](C)CO)C(=O)c2cc(NS(=O)(=O)c3cccs3)ccc2O[C@@H](C)CCCCO[C@@H]1CN(C)Cc1ccc(Cl)c(Cl)c1
inactive: outcome [1] | outcome [2] | outcome [3] | outcome [4]

Cc1ccc(S(=O)(=O)Nc2ccc3c(c2)C(=O)N([C@@H](C)CO)C[C@H](C)[C@@H](CN(C)C(=O)Nc2cccc4ccccc24)OCCCC[C@@H](C)O3)cc1
inactive: outcome [1] | outcome [2] | outcome [3] | outcome [6] | outcome [4] | outcome [5] | outcome [7]

Oc1c(Cl)cc(Cl)c(Cl)c1Cc1c(O)c(Cl)cc(Cl)c1Cl
inactive: AC35 [9]

CCCCCCCCn1c2c(c(=N)c3c1CCC3)CCCC2
inactive: AC35 [9] | outcome [10]

COc1cccc(-c2ccc(C3[C@@H]4CN(C(=O)C5CC5)C[C@H]3N4)cc2)c1 (stereo partly drawn)
inactive: outcome [11]

COc1ccc(C(=O)O/N=C(\N)c2ccccn2)cc1
inactive: outcome [1] | outcome [10]

CC(C)c1ccc(-c2nc3ccccc3s2)cc1
inactive: outcome [1] | outcome [10]

COc1cc(NC(=O)c2ccc([N+](=O)[O-])o2)ccc1NC(=O)c1ccco1
inactive: outcome [1] | outcome [10] | outcome [3]

CCC[C@@H](CN[C@@H](CNC)[C@H](C)CC)NCC1CCC(C(C)(C)C)CC1 (stereo partly drawn)
inactive: outcome [1] | outcome [10]

COc1ccc(N(Cc2cc3cc(OC)ccc3[nH]c2=O)S(=O)(=O)c2ccc(NC(C)=O)cc2)cc1
inactive: outcome [1] | outcome [10]

C=C1C(=O)[C@]23C[C@H]1CCC2[C@@]1(C)C(C[C@@H]3O)[C@](C)(C(=O)OC)CC[C@@H]1O (stereo partly drawn)
inactive: outcome [1] | outcome [10]

C(=N\Nc1nc2ccccc2s1)/c1ccccn1
inactive: outcome [1] | outcome [10]
